A selection: hits, their analogues and other compounds. The true share with any hit is near 7%.
Integrin act MD: qHTS for Activators of Integrin-Mediated Alleviation for Muscular Dystrophy; hit rate 0.064% among 350,000; Potency, µM (highest dose often 38.3 µM), without a hit: at the highest dose activation, most hits filed as activators; alpha7betagal myoblasts, beta-gal FDG fluorescence, 48 h;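 further: potency means the concentration at half of the fitted maximal effect; 100% = response of the positive control SU9516; nearly all actives have a fitted effect of over 60% in size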
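Alpha7betagal+/- myoblasts (passage 13) were plated 16-24 hr, then exposed to compounds (1:260 dilution of DMSO stock) for 48 hours at 37C. After MPER lysis, β-galactosidase reporter activity was read as FDG fluorescence (ex 480/em 540) after 30 minutes.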
S2 tox: Viability Counterscreen for Primary qHTS for Inhibitors of ATXN expression | S2 cells (HEK-293 line with an ATXN2-luciferase reporter) viability, CellTiter-Fluor protease fluorescence, 24 h | Potency, µM (doses to about 56.7 µM), most hits filed as cytotoxic | hit rate 0.49% among 400,000 | AID 651635, 2014; further: potency means the concentration at half of the fitted maximal effect; nearly all actives have a fitted effect of over 40% in size
DRD3 antagonist: qHTS of D3 Dopamine Receptor Antagonist: qHTS; D(3) dopamine receptor (Homo sapiens), P35462; D3R cells, DiscoveRx beta-arrestin luminescence, antagonist mode; active compounds read low; max response, negative = inhibition, %; hit rate 2.5% among 360,000; AID 652054, 2013; in the data active means max response below about -50%; inconclusive means no clear call, values can overlap the other calls; further: on the % scale 0 is the no-effect control and ±100 the full control effect
Target sequence (P35462 whole entry, looked up): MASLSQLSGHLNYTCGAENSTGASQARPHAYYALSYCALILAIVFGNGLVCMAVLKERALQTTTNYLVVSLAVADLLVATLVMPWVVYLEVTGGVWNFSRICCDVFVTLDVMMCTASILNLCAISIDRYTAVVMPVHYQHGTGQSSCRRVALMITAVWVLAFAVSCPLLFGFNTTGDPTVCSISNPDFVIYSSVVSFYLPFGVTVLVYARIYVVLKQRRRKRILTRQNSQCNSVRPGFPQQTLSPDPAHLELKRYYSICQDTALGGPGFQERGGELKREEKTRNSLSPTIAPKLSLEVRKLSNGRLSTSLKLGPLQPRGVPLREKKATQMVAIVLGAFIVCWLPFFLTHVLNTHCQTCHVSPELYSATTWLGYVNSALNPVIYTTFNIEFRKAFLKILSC
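Cells expressing the human receptor were seeded at 1500 cells/well, incubated overnight at 37 degrees C in 5% CO2, then exposed to library compounds with dopamine controls for 90 minutes at 37 degrees C before luminescent detection.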
ATXN2 expr inh: Primary qHTS for Inhibitors of ATXN expression. Potency, µM (highest dose often 57 µM), without a hit: at the top dose activity change, negative = inhibition, usual class: inhibitors. AID 1745845, 2022. hit rate 0.72% among 360,000. HEK-293 ATXN2-luciferase reporter, luminescence, 24 h; further: potency means the concentration at half of the fitted maximal effect; on the % scale 0 is the no-effect control and ±100 the full control effect; nearly all actives have a fitted effect of over 55% in size
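ATXN2-luciferase reporter cells (luciferase flanked by upstream and downstream ATXN2 gene portions) were treated 24 h at 37 °C with compounds at up to 57 uM. SteadyGlo luminescence gave expression; GF-AFC fluorescence gave viability.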
IL1B secr inh: qHTS for Inhibitors of Inflammasome Signaling: IL-1-beta AlphaLISA Primary Screen | hit rate 4.7% among 360,000 | activity change, % at 57.5 µM | THP-1 LPS/ATP IL-1B secretion, AlphaLISA, 16 h; active compounds read low; in the data active means activity change below about -50%; inconclusive means mostly about -30% to -49%; further: on the % scale 0 is the no-effect control and ±100 the full control effect
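Secreted IL-1B measured by AlphaLISA bead assay after 16 h compound exposure of THP-1 cells; compounds (final up to 57.5 uM) added 1 h before LPS (250 ng/mL) and ATP (1.25 mM) stimulation; lower signal means less secretion.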
DRD3 agonist: qHTS of D3 Dopamine Receptor Agonist: qHTS. D(3) dopamine receptor (Homo sapiens), P35462. D3R DiscoveRx beta-arrestin cells, luminescence, 90 min. max activation, %. hit rate 0.58% among 410,000. AID 652048, 2013; in the data active means max activation above about 30%; further: 0% is about no effect
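Agonist-mode cell screen: cells plated at 1500/well and incubated overnight at 37 °C, then exposed to library compounds for 90 min at 37 °C. Detection reagent was added for 30–60 min at room temperature, and luminescence was read.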
Numbers without * were called inactive; i = inactive; ? = inconclusive; . = no result shown; [ ] = another dose, or the depositor's remark. Unless noted, the call rests on the fitted dose curve; in most records, active means well fitted curve in the direction sought with a large enough effect; inconclusive means small, poorly fitted or top-dose-only effect, or another doubt; inactive means no such curve, though single readings can be large; an effect the other way counts as inactive or inconclusive.

SMILES	Integrin act MD	S2 tox	DRD3 antagonist	ATXN2 expr inh	IL1B secr inh	DRD3 agonist
O=C(N/N=C/C(Br)=C/c1ccccc1)c1ccccc1[N+](=O)[O-]	0%	i	-12	-33%	-19	-3
O=C1CC(c2ccccc2F)c2cc3c(cc2N1)CCC3 (stereo not given)	-21%	i	16	8%	41	-2
COc1ccc2ccccc2c1C(=O)/C=C\c1ccoc1	0%	i	-3	-7%	-56*	1
Nc1nc(N)c(N=Nc2ccc(Cl)cc2)c(=O)[nH]1	31%	i	0	39%	-9	-14
CN1CCN(C(=O)c2cc3nc(-c4ccc(F)cc4)cc(C(F)(F)F)n3n2)CC1	0%	i	-52*	-15%	-20	1
Oc1ccc(Nc2nc(N3CCCC3)c3ccccc3n2)cc1	-57%	?	-71*	?	-99*	-1
Cc1ccc(N(CC(=O)N2CCN(c3ccccc3)CC2)S(=O)(=O)c2c(C)noc2C)cc1	.	i	.	0%	.	0
ClC1CCCCC1n1nnc2ccccc21 (stereo not given)	1%	i	3	-10%	-8	5
CCOc1ccc(C(C)=O)cc1COC(=O)C(C)N=C1NS(=O)(=O)c2ccccc21 (stereo not given)	14%	i	9	0%	-11	-2
CCC(CNc1cc(OC)cc2cccnc12)NC1CCCCC1 (stereo not given)	-71%	18µM*	-57*	.	?	-16
Cc1cccc(Nc2ncnc3ccc(Br)cc23)c1	3%	i	-15	-24%	-51*	-16
COc1cc(-c2cc3nc(NCc4cccc(Cl)c4)ccn3n2)cc(OC)c1OC	.	?	7	13µM*	18	13
CCCOc1ccc(C(=O)Nc2cc(S(=O)(=O)N3CCOCC3)ccc2N2CCOCC2)cc1	9%	i	19	6%	-53*	-9
CCOC(=O)c1c(/N=C/c2cc(C)ccc2O)sc2c1CCN(C)C2	1%	i	-54*	-21%	-1	-35
CCC(=O)Nc1cccc(-n2nnnc2SCC(=O)c2ccc(C)c(C)c2)c1	-4%	i	7	19%	-92*	2
CCc1nc2ccc(C(=O)NC3CCN(Cc4ccccc4)CC3)cn2c1N(CC)Cc1cccc(Br)c1	.	?	-78*	?	-102*	-13
Cc1ccccc1NC(=O)Cc1nc(CSc2nnc(C3CCCCC3)n2N)cs1	20%[7.66 µM]	i	-7	-17%	8	-3
CS(=O)(=O)c1ncc(N(Cc2ccccc2)Cc2ccco2)c(C(=O)Nc2cccc(C(F)(F)F)c2)n1	.	i	.	6%	.	3
CS(=O)(=O)c1nc(-c2ccccc2)cc(C(F)(F)F)n1	-58%	.	-120*	?	-96*	-19
COc1cccc(-c2ccc(NC(=O)C3CCCN(Cc4ccco4)C3)cc2)c1 (stereo not given)	0%	?	6	8%	-80*	1
CCCCCCCOc1ccc(C2CC(=O)N(C)C2=O)cc1 (stereo not given)	-3%	i	4	13%	-76*	3
COc1cccc(C(=O)NC2CC3CCCC(C2)N3CC(=O)Nc2ccccc2)c1 (stereo not given)	-14%	i	-59*	-12%	5	-3
COc1ccc2nc(NC(=O)C3CCCN3S(=O)(=O)c3ccc(C)cc3)sc2c1 (stereo not given)	-23%	?	-71*	-11%	-23	0
CCC[C@@H](CN1CCC[C@H]1CN1C(N)=NC[C@H]1C(C)C)N1C[C@@H]([C@H](C)CC)N(CCCC2CCCC2)C1=N	0%	i	-6	-5%	-18	-19
Cc1ccc(NCc2nnc(SCC(=O)NCc3ccco3)n2CC2CCCO2)cc1Cl (stereo not given)	-14%	i	-15	-6%	-6	3
SMILES	Integrin act MD	S2 tox	DRD3 antagonist	ATXN2 expr inh	IL1B secr inh	DRD3 agonist
O=C(COC(=O)C1(c2ccccc2F)CCCC1)NCc1ccc2c(c1)OCO2	-1%	i	5	5%	-73*	-12
ClCCn1cnc2c(SCc3ccccc3Cl)ncnc21	14%	i	38	45%	-67*	12
Cc1sc2ncn(CC(=O)NCCCC(=O)N3CCC(C)CC3)c(=O)c2c1C	-5%	i	-9	2%	15	-7
COc1cccc(C(O)c2nc(-c3cccc4cccnc34)cs2)c1 (stereo not given)	.	i	8	2%	-2	11
COc1ccc(Cn2c(SCc3ccc(C)cc3)nc3cc(OC)c(OC)cc3c2=N)cc1Cl	-52%	16µM*	-29	28µM*	-121*	-8
CNc1ccc(Br)cc(C(=O)/C=C/c2ccc3c(c2)OCO3)c1=O	-44%	i	2	?	-100*	3
CCCCC(=O)NC(c1ccc(C(C)C)cc1)c1ccc2cccnc2c1O (stereo not given)	0%	i	4	-82%	120	12
COc1ccc(-c2cc(CNC(C)=O)on2)cc1	-1%	i	-1	7%	-1	-1
CSc1ccc(CN2CCC2(C)C(=O)NC2CCc3ccccc32)cc1 (stereo not given)	.	i	-70*	3%	-1	5
Cc1cccc(OCC(=O)N(Cc2ccc(N(C)C)cc2)C2CCS(=O)(=O)C2)c1 (stereo not given)	30%	i	-3	10%	-50*	-1
O=C(CCCc1ccccc1)Nc1cccnc1Cl	5%	i	6	23%	4	1
Cc1ccc(Nc2nc(N)c([N+](=O)[O-])c(NCc3ccco3)n2)cc1	-32%	i	-14	22%	-6	1
O=[N+]([O-])c1ccc(-c2nc(Cl)c3c(n2)CCCC3)o1	-46%	i	-8	.	-94*	8
CNC[C@H](O)c1ccc(O)c(O)c1	.	i	0	?	?	3
COc1ccc(OCC(O)CN2CCN(c3ncccn3)CC2)cc1 (stereo not given)	10%	?	?	-10%	0	31*
COc1ccc(-n2nc3c(N4CCC(C(=O)NCCc5ccco5)CC4)nnc(C)c3c2C)cc1	-21%	i	-11	-24%	-51*	-10
OC(COCc1cccs1)CN1CCN(c2ccccc2Cl)CC1 (stereo not given)	-3%	i	-69*	2%	-27	-18
COc1ccccc1NC(=O)c1oc2ccccc2c1C	-13%	i	16	.	10	-1
